Calls of active or inactive are those of the source.

Assay [1] relates to Plasmodium falciparum Sir2 (PF13_0152, Sir2A). In words: Plasmodium falciparum Sir2A binding compounds – biochemical, small-molecule microarray, 635 nm fluorescence, primary screen (AID 1098).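 Also: score merges spot fluorescence intensity with its signal-to-noise ratio.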 As to conditions: fluorescence 635 nm, higher = more signal.
Assay [2] is described as follows: probe aDKK1 binding to arrayed compounds – biochemical, biotinylated probe, 635/667 nm fluorescence, primary screen (AID 1099).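 Also: score merges 667nm spot fluorescence with signal to noise across triplicate slides.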 The settings on record: small-molecule microarray, higher = more signal.
A short description of assay [3]: probe aCHRDL2 binding to arrayed compounds – biochemical, biotinylated probe, 635/667 nm fluorescence, primary screen (AID 1100). As to conditions: small-molecule microarray, higher = more signal.
Assay [4] in a line: change in splice reporter luminescence, either direction, cell-based, HEK293, spliceosome inhibition project, primary screen (AID 1101).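 Also: HEK293 cells carrying a splicing-competent luciferase reporter gene; test concentration not given here.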 The settings on record: HEK293 splicing luciferase reporter, 24 h, higher = more signal, called active from +8 up or from −8 down. Background: Reporter assays use an easily measured gene product as a stand-in for the process of interest.
In assay [5] the target is Fibroblast growth factor 10 (Homo sapiens) (UniProt O15520). Briefly: compounds binding fibroblast growth factor 10 – biochemical, small-molecule microarray, 635 nm fluorescence, primary screen (AID 1102). The settings on record: FGF10 binding, fluorescence 635 nm, higher = more signal.
Sequence of Fibroblast growth factor 10 (Homo sapiens) (O15520 whole entry, looked up): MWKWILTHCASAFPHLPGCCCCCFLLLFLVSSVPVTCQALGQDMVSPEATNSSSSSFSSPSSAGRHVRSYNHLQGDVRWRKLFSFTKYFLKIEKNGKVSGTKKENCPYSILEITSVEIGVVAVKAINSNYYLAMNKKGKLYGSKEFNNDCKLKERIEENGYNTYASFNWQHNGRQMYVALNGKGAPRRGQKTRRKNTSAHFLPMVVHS
For assay [6], the system named is glycogen synthase kinase-3 (GSK3A per assay name; protocol says GSK3B). Briefly: compounds binding glycogen synthase kinase-3 – biochemical, small-molecule microarray, 635 nm fluorescence, GSK3A, primary screen (AID 1103). Also: the record names both GSK3A and GSK3B. The settings on record: fluorescence 635 nm, higher = more signal.
The target in assay [7] is Epidermal growth factor receptor (Homo sapiens) (UniProt P00533). Briefly: compounds binding epidermal growth factor receptor – biochemical, small-molecule microarray, 635 nm fluorescence, primary screen (AID 1104).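 Also: score merges 667 nm emission intensity with spot signal to noise over triplicate slides.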 The settings on record: EGFR binding, higher = more signal.
Sequence of Epidermal growth factor receptor (Homo sapiens) (P00533 whole entry, looked up): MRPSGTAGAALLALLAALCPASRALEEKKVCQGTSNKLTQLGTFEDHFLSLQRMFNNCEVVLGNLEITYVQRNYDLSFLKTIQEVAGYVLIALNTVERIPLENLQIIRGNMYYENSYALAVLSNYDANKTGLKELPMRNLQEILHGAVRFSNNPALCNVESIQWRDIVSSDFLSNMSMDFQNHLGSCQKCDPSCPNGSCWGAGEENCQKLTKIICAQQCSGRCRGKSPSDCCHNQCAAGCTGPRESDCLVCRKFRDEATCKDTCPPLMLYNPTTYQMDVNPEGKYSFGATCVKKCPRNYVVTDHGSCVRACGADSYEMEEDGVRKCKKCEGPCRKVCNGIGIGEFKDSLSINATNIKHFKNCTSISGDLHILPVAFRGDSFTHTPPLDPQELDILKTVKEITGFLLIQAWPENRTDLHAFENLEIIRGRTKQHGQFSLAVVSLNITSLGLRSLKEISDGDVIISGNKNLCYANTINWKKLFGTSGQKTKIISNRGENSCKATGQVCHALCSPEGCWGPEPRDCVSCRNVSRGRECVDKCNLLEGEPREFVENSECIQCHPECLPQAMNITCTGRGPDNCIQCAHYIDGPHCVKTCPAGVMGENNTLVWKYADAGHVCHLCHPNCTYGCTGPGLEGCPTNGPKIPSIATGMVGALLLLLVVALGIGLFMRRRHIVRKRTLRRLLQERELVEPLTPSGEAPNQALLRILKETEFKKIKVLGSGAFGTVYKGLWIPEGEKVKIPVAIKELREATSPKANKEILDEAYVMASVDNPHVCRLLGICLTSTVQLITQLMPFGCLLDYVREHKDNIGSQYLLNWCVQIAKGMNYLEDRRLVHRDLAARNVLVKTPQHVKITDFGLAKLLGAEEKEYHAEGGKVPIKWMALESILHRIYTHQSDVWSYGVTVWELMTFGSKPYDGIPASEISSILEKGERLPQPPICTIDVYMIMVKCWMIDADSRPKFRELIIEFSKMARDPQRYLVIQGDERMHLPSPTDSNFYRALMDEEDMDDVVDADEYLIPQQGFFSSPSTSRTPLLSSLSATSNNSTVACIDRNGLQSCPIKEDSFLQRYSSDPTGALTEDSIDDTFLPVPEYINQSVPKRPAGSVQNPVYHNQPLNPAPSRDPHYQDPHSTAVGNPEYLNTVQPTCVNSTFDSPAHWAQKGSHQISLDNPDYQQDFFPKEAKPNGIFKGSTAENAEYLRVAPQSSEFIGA
In assay [8] the target is Follistatin-related protein 3 (Homo sapiens) (UniProt O95633). Briefly: compounds binding follistatin-related protein 3 – biochemical, small-molecule microarray, 635 nm fluorescence, primary screen (AID 1105).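 Also: score merges emission near 667 nm and signal to noise per printed spot across three slides.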 The settings on record: FSTL3 binding, higher = more signal.
Sequence of Follistatin-related protein 3 (Homo sapiens) (O95633 whole entry, looked up): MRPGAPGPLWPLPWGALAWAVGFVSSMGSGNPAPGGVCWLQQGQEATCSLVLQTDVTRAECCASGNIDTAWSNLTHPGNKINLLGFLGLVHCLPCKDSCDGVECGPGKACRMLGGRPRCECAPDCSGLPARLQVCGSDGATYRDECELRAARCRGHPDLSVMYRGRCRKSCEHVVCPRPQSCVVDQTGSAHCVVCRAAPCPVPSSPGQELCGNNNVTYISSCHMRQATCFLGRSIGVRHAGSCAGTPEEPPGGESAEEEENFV
The target of assay [9] is Dickkopf-related protein 1 (Homo sapiens) (UniProt O94907). In words: small molecules binding DKK1 protein – biochemical, small-molecule microarray, 635 nm fluorescence scan, primary screen (AID 1106).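 Also: score merges emission near 667 nm with signal to noise over three replicate slides.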 As to conditions: higher = more signal.
Sequence of Dickkopf-related protein 1 (Homo sapiens) (O94907 whole entry, looked up): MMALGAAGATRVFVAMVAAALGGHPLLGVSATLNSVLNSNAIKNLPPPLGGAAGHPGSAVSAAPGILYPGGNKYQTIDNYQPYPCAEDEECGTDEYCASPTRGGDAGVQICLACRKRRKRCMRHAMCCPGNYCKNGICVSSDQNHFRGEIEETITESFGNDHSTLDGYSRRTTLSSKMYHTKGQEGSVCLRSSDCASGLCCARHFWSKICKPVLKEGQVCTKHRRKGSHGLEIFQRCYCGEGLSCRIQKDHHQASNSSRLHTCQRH
The subject of assay [10] is Inhibin beta A chain (activin A). Briefly: small molecules binding activin A – biochemical, small-molecule microarray, 635 nm fluorescence scan, primary screen (AID 1107).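 Also: mouse activin A protein probed at 4.33 µg/mL on printed slides; score merges bound-protein fluorescence near 667 nm with spot signal-to-noise.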 The settings on record: INHBA, higher = more signal.
Assay [11] relates to Human papillomavirus type 1a protein E7 (residues 44-93). In words: small molecules binding HPV E7 44-93 – biochemical, small-molecule microarray, residues 44-93, 635 nm fluorescence, primary screen (AID 1108).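 Also: E7 fragment applied at 1 µg/mL in TBST for 1 h at 4 C; score combines spot fluorescence with its signal to noise ratio.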 As to conditions: fluorescence 635 nm, higher = more signal.
Assay [12] is described as follows: hepatitis C replication reporter changes, two-sided – Huh7 cells, luciferase reporter, HCV replication inhibitor project, primary screen (AID 1109).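 Also: huh7 hepatoma cells harbouring a luciferase neomycin HCV replicon reporter; luciferase luminescence as measure of HCV replicon replication; test concentration not given here.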 As to conditions: Huh7 HCV replicon luciferase reporter, 48 h; higher = more signal.
Assay [13] addresses Left-right determination factor 2 (Homo sapiens) (UniProt O00292). Briefly: small molecules binding LEFTY2 protein – biochemical, small-molecule microarray, 635 nm fluorescence scan, primary screen (AID 1110). The settings on record: higher = more signal.
The target of assay [14] is Calmodulin-1 (Homo sapiens) (UniProt P0DP23). Briefly: small molecules binding calmodulin-1 with EGTA – biochemical, small-molecule microarray, Cy5-labelled CALM1, profiling panel (AID 1111).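 Also: labelled calmodulin applied in Tris saline Tween buffer holding calcium plus EGTA and DTT.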 The settings on record: Cy5-CALM1 binding fluorescence, higher = more signal.
For assay [15] the target is unchanged. In words: small molecules binding Ca-loaded calmodulin-1 – biochemical, small-molecule microarray, Cy5-labelled CALM1, plus calcium, artefact control for SMM control-protein annotation, profiling panel (AID 1112).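 Also: score merges spot fluorescence with signal to noise from triplicate slides.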 The settings on record: Cy5-CALM1 binding fluorescence, higher = more signal.
A short description of assay [16]: probe aWnt5a binding to arrayed compounds – biochemical, biotinylated probe, 635/667 nm fluorescence, primary screen (AID 1113).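 Also: score merges 667 nm fluorescence intensity with signal-to-noise per printed feature.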 The settings on record: small-molecule microarray, higher = more signal.
Assay [17] can be described thus: probe aShh binding to arrayed compounds – biochemical, biotinylated probe, 635/667 nm fluorescence, primary screen (AID 1114).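 Also: probe is biotin-labelled aShh protein from a stem cell growth factor screen; measures binding of labelled protein to compounds printed on the slide; score merges feature fluorescence at 667 nm with signal-to-noise.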 As to conditions: small-molecule microarray, higher = more signal.
Assay [18] in a line: probe aNog binding to arrayed compounds – biochemical, biotinylated probe, 635/667 nm fluorescence, primary screen (AID 1115).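 Also: probe is biotinylated aNog protein used at 0.15 µg/mL for 1 h at 4 C; z-score combines 667 nm fluorescence of each spot with its signal to noise.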 As to conditions: small-molecule microarray, higher = more signal.
For assay [19], the target named is Torsin-1A-interacting protein 1 (Homo sapiens) (UniProt Q5JTV8). Briefly: compound microarray binding of lysate hLAP1 – cell lysate, small-molecule microarray, COS7 lysate, 635/667 nm fluorescence, primary screen (AID 1116). As to conditions: 635 nm fluorescence, higher = more signal.
Sequence of Torsin-1A-interacting protein 1 (Homo sapiens) (Q5JTV8 whole entry, looked up): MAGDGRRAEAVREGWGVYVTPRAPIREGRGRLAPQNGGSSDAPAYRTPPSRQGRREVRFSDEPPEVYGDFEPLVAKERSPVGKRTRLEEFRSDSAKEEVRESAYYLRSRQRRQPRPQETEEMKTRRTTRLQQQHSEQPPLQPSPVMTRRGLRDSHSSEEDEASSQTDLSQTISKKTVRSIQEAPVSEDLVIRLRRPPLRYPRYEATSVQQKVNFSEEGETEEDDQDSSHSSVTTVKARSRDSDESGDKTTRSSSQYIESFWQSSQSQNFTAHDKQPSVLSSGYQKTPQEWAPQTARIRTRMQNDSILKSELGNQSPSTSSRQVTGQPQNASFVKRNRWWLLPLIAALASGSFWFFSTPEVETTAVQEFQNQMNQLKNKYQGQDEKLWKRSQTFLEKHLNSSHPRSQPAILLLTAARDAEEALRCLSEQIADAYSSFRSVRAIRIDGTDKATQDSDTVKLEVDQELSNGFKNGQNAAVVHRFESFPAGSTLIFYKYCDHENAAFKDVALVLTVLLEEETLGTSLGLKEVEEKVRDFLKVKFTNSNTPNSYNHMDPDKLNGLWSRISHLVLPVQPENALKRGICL
For assay [20], the target named is Alpha-bungarotoxin (Bungarus multicinctus) (UniProt P60615). Briefly: compounds binding labelled alpha-BTX control protein – biochemical, small-molecule microarray, Alexa647 label, 635/667 nm fluorescence, artefact control for SMM control protein annotation, profiling panel (AID 1117). As to conditions: alpha-BTX-A647 binding fluorescence, higher = more signal.
Sequence of Alpha-bungarotoxin (Bungarus multicinctus) (P60615 whole entry, looked up): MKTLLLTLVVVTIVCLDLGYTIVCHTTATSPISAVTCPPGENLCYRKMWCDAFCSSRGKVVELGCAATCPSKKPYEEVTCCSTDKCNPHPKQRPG

Sequence of Left-right determination factor 2 (Homo sapiens) (O00292 whole entry, looked up): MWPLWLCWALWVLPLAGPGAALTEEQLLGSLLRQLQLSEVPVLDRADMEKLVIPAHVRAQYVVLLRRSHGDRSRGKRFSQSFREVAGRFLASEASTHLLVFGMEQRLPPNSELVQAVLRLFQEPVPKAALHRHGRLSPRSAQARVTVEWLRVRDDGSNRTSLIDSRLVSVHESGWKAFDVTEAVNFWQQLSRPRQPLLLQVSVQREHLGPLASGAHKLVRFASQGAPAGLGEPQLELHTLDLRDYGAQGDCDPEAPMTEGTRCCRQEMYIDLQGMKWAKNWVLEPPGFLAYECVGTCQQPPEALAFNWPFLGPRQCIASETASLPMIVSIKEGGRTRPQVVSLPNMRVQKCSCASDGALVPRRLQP

As for `Cn1cccc1C(O)C1C=CC2C(=O)NC(=O)C2N1Nc1ccc(Cl)cc1Cl` (stereo not given), the composite z-score turned out to be 1.21 in [1]; 1.3 in assay [2]; 1.33 in [3]; 0.914 in assay [5]; 0.593 in [6]; 0.295 in [7]. The composite z-score in assay [8] was 1.34; in [9] it was -0.43; in assay [10] it was 0.657; in assay [11] it was 0.981; in assay [13], -0.378; in [14] it was 2.24. The composite z-score was determined as 0.879 in assay [15]; 0.0044 in assay [16]; 0.184 in [17]; 1.92 in assay [18]; 2.08 in assay [19]; 2.28 in [20]. The z-score in assay [4] was 1.08 (inactive); in assay [12], -0.202.

With `Cc1ccc(S[C@]2(C(=O)O)CC(=O)N(C3Cc4ccccc4C3)[C@@H]2c2ccc(CO)cc2)cc1`, the composite z-score in assay [1] was 1.02; in [2], 0.526; in assay [3], 1.08; in [5], 0.0926; in assay [6], -0.775; in assay [7], -0.846. Besides, the composite z-score in [8] is -0.946; in assay [9] it was -1.69; in assay [10] it was 1.19; in [11] it was 0.0922; in [13] it was -1.07; in assay [14] it was 0.967. The composite z-score in [15] is 1.1; in assay [16] it was 0.0077; in assay [17], -0.0322; in [18], 0.649; in assay [19], 0.0148; in assay [20], 0.0125. The z-score in [4] was 0.2 (inactive); in [12] it was -0.0907.

With `CCCNC(=O)[C@@]1(c2ccc([N+](=O)[O-])cc2)CC(=O)N(C2CCCCC2)[C@@H]1c1ccc(CO)cc1`, the composite z-score in assay [1] is 0.472; in assay [2], 0.175; in assay [3] it was 0.39; in assay [5], 0.946; in assay [6] it was 1.22; in assay [7] it was 0.237. Besides, the composite z-score in [8] amounted to 0.869; in [9], 0.301; in assay [10], 0.254; in [11] it was 1.5; in assay [13], 0.357; in assay [14] it was 0.653. For the same molecule, the composite z-score in assay [15] is -0.0681; in [16] it was -0.0285; in assay [17], 0.446; in [18] it was -0.0216; in [19] it was 1.2; in [20], 0.764. Besides, the results for the z-score in assay [4] and in assay [12] were -0.867 (inactive) and -0.887, respectively.

Turning to `CN(C)CCCCNC(=O)[C@@H]1C[C@@H]2C(=O)N[C@@H](Cc3ccccc3)C(=O)N2[C@@H]1c1cccc(OCCO)c1`, the composite z-score turned out to be 0.769 in assay [1]; 0.0115 in assay [2]; 0.393 in [3]; 0.407 in assay [5]; 0.727 in assay [6]; 0.404 in [7]. In addition, the composite z-score in assay [8] was 1.26; in [9] it was 1.28; in assay [10] it was 0.0765; in [11], 1.34; in [13], 1.24; in assay [14], -0.349. Besides, the composite z-score was -0.125 in assay [15]; -0.127 in assay [16]; 0.0952 in assay [17]; -0.0721 in assay [18]; 0.0715 in assay [19]; 0.612 in assay [20]. In addition, the z-score in [4] was -1.88 (inactive); in assay [12] it was 4.01.

Turning to `[N-]=[N+]=NCc1ccccc1C[C@@]1(C(=O)N2CCOCC2)N=C(c2ccc(OCCCO)cc2)O[C@@H]1c1ccccc1`, the composite z-score in assay [1] was 0.511; in assay [2], 0.881; in [3] it was 1.18; in assay [5], 1.03; in [6] it was 1.28; in assay [7], 0.0805. The composite z-score in assay [8] was -0.14; in assay [9], -0.519; in [10], 0.686; in assay [11] it was 1.45; in [13] it was 0.285; in assay [14], 1.83. Besides, the composite z-score in assay [15] was 0.997; in [16], 0.0597; in assay [17] it was 0.412; in assay [18], -0.549; in [19], 2.09; in assay [20] it was 0.916. Besides, the z-score was -0.691 (inactive) in assay [4] and -3.27 in assay [12].

As to `COC(=O)[C@@]1(Cc2ccc(F)cc2)[C@H]2c3cc(C(=O)N4CCCC4)n(CCN4CNCC4=O)c3C[C@H]2CN1C(=O)c1ccccc1`, the composite z-score is 1.51 in [1]; 0.845 in [2]; 0.82 in assay [3]; -0.142 in assay [5]; 1.26 in assay [6]; -0.472 in [7]. For the same molecule, the composite z-score in [8] is 0.131; in assay [9] it was -1.29; in [10], 0.781; in assay [11], 1.44; in assay [13], -1; in assay [14] it was -0.606. Also, the composite z-score in assay [15] was -0.234; in assay [16] it was 0.307; in [17], 0.151; in assay [18], -0.158; in [19] it was 2.1; in assay [20], 1.07. Also, the z-score in assay [4] was 1.64 (inactive); in assay [12] it was -1.8.

For the origin of these results see PubChem BioAssay.
